Hits are enriched below; roughly 10% of the tested compounds scored in any of these assays.
PNC inhibitor: perinucleolar compartment assembly inhibition; PC3M PTB-GFP, PNC prevalence imaging, 16 h; hits give low values; activity change (PNC), negative = inhibition, % at 10 µM; AID 2417; actives 3.1% (n = 140,000);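 active = readout at or below -70, meaning at least 70% loss of cells showing the perinucleolar compartment, a nuclear body marking cancer cells; inconclusive = readout between -30 and a set limit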
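Compounds are pinned in duplicate onto adhered PC3M cells stably expressing GFP-tagged PTB and incubated 16 h at 37 C. Cells are then fixed, nuclei stained with Hoechst, and PNC-positive cells counted.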
ALDH1A1 inh: ALDH1A1 (human) enzyme inhibition | P00352 | Purified ALDH1A1, NADH fluorescence, propionaldehyde substrate | Potency, µM (top dose mostly 75.3 µM), usual class: inhibitors | actives 7.3% (n = 220,000)
Target sequence (P00352 whole entry, looked up): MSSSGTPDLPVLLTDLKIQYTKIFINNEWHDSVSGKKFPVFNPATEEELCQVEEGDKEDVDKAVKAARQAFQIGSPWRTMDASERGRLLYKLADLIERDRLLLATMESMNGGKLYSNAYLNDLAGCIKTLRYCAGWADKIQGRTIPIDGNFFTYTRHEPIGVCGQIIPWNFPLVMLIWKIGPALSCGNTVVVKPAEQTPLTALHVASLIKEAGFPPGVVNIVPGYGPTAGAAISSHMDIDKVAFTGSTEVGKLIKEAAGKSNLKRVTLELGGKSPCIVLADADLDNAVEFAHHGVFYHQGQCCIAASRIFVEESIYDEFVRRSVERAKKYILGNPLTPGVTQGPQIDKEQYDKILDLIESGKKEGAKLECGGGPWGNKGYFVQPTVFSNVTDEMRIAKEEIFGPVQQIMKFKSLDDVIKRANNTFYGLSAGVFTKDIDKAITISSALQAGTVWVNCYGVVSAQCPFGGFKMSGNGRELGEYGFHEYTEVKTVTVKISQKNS
Luc counter: counter-screen: inhibitors of Kinase-Glo firefly luciferase; Kinase-Glo luciferase, ATP luminescence, 8 min; Potency, µM (doses to about 38.3 µM), actives largely listed as inhibitors; actives 0.28% (n = 200,000); AID 1379; active = well fitted inhibition curve with a large enough effect; inconclusive = small, poorly fitted or top-dose-only effect; note: nearly all actives have a fitted effect of over 60% in size
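Recombinant Kinase-Glo luciferase, 10 uM ATP (linear range), luciferin; imidazole pH 7.2 / KCl / MgCl2 / Tween / BSA buffer; 8 min RT; luminescence.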
HPGD inh: HPGD (human) dehydrogenase inhibition | P15428 | purified HPGD, NADH fluorescence kinetic, PGE2 substrate | Potency, µM, actives largely listed as inhibitors | actives 4.3% (n = 150,000) | AID 894
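NADH formation kinetics: reaction with 30 uM PGE2 and 1 mM NAD+ (final), 20 nM enzyme, Tris-HCl pH 8 with Tween 20, after 15 min compound preincubation at room temperature. Fluorescence change, last versus first of five reads.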
LMNA splice mod: changes lamin A minigene splicing in HeLa cells | HeLa LMNA splicing GFP/RFP minigene ratio, 48 h | Potency, µM (highest dose often 46.1 µM), hits mostly inhibitors | actives 0.01% (n = 200,000); active = well fitted inhibition curve with a large enough effect in the signal ratio, with a control signal flat, not every such curve was filed as active; inconclusive = small, poorly fitted or top-dose-only effect, or effect the other way, or a change in a side signal; the % refers to the signal ratio
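S3 HeLa stable clones carrying a lamin A-EGFP splicing minigene plus DsRed2 were seeded at 600 cells/well in Opti-MEM with 2% FBS, pin-dosed and incubated 48 h at 37°C. Acumen cytometry (488 nm) gave the GFP/RFP total-intensity ratio.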
Numbers stand for hits; n = inactive; u = inconclusive; x = not tested or not shown; ! = a repeat was not active; [ ] = dose if it differs, or a comment. Unless noted, calls come from the whole dose curve; as a rule, active = well fitted inhibition curve with a large enough effect (not every such curve was filed as active); inconclusive = small, poorly fitted or top-dose-only effect, or another doubt; inactive = no such curve, though single readings can be large or run the other way.

SMILES	PNC inhibitor	ALDH1A1 inh	Luc counter	HPGD inh	LMNA splice mod
Cc1nnc(SCc2nnc(-c3ccccc3)o2)n(N)c1=O	n	n	n	n	n
O=C(COC(=O)COc1ccccc1[N+](=O)[O-])Nc1ccc(S(=O)(=O)N2CCCCC2)cc1	n	14.1µM	n	n	n
O=C1N=C(N2CCOCC2)S/C1=C\c1ccc(OS(=O)(=O)c2ccccc2)cc1	x	28µM	n	x	x
CC(=O)C1=C(O)C(=O)N(Cc2ccco2)C1c1ccccc1 (stereo not drawn)	n	n	n	n	n
CC12C=C(/C=C/c3ccc(C(F)(F)F)cc3)C(C)(C1)C(c1ccc(C(F)(F)F)cc1)CC2=O (stereo not drawn)	x	n[13.5 µM]	x	x	x
O=C(O)c1cc(S(=O)(=O)Nc2cccc(Cl)c2)ccc1O	x	u	n	n	x
O=C(O)c1cccnc1	n	n	n	n	u
NS(=O)(=O)c1ccc(N/N=C/c2ccccc2C(=O)O)c([N+](=O)[O-])c1	x	u	n	x	n
c1ccc(Cn2ccnc2SCc2nnc(-c3ccccc3)o2)cc1	n	n	n	25µM	u
CCc1[nH]c(=O)c(C#N)c2c1CCCC2	n	u	n	u	n
CC(=O)/C(=C\c1ccccc1)CC(=O)O	x	n	n	n	n
Cc1ccc(C2CC(=O)Oc3ccc(C(C)(C)C)cc32)cc1 (stereo not drawn)	x	n	n	n	x
N#CCCN1CCN(C(=S)c2ccc(-c3ccc(Cl)cc3)o2)CC1	u	4.5µM	n	20µM	u
COc1ccc(/C=C2\SC(=O)NC2=S)cc1OC	n	18µM	n	16µM	u
CN(C)c1ncc2nc(-c3ccccc3)c(=O)n(Cc3ccc(F)cc3)c2n1	x	u	x	x	n
COc1cccc(-c2nc(Oc3cccc(C)c3C)c3ccccc3n2)c1O	n	n	n	n	n
O=C1C2C3C=CC(CC3)C2C(=O)N1/N=C/c1ccc(O)c(O)c1 (stereo not drawn)	n	u	n	n	u
COc1c(O)ccc2c1CN1CCc3cc4c(cc3[C@@H]1C2)OCO4	x	n[13.5 µM]	n[7.66 µM]	n	x
O=C(COC(=O)c1ccc2c(c1)S(=O)(=O)c1ccccc1C2=O)NC1CC1	x	14.1µM	n	x	n
c1ccc(Cc2nn3c(Cn4nnc5ccccc54)nnc3s2)cc1	n	25µM	n	20µM	n
O=S(=O)(c1cccc2c(Cl)cccc12)N1CCCNCC1	x	n	n	n	u
O=C(CCNc1cc(Cl)cc(Cl)c1)c1cccs1	n	1.6µM	n	n	u
O=C1c2c(O)cccc2Cc2cccc(O)c21	x	25.1µM	n	n	u
Cc1ccc(NC(=O)CN2C(=O)N/C(=C/c3ccc(C)o3)C2=O)cc1	u	13µM	n	u	n
COc1ccc(S(=O)(=O)N2CCOCC2)cc1NC(=O)CCc1c[nH]c2ccccc12	x	14µM	n	x	n
SMILES	PNC inhibitor	ALDH1A1 inh	Luc counter	HPGD inh	LMNA splice mod
c1cncc(CNc2ncncc2-c2cccnc2)c1	x	n	x	x	n
O=c1c2ccccc2nc(N/N=C/c2c(O)ccc3ccccc23)n1O	n	u	n	22µM	u
Cc1ccc(-c2nnc(COc3cccc(-n4cnnn4)c3)o2)cc1	-103	n	n	n	n
CC(O)COC(C)(C)C (stereo not drawn)	x	n	x	n	x
CCCN(C(=O)Cn1ncc2c(=O)oc3ccccc3c21)c1cccc(C)c1	n	11.2µM	n	n	n
O=c1c([N+](=O)[O-])c(NCCN2CCCCCC2)c2ccccc2n1-c1ccccc1	u	3.98µM	n	n	n
CCN(CC)S(=O)(=O)c1ccc(C(=O)N2CCCCC2)cc1	n	n	n	4µM	n
Cc1ccc(S(=O)(=O)NC(CC(=O)NC2CCCC2)c2ccco2)cc1 (stereo not drawn)	n	14.1µM	n	n	n
CS(=O)(=O)N(CC(=O)NCCSCc1ccccc1)c1ccccc1	x	28.2µM	n	x	x
CC1CCCN(C(=O)C2CCN(CC3CC=CCC3)CC2)C1 (stereo not drawn)	-100	u	n	n	n
CC(=O)NC1C(O)C[C@@](O)(C(=O)O)OC1[C@@H](O)C(O)CO (stereo partly drawn)	x	n	n	n	n
COc1ccc(C(=O)OCCN2CCCCC2)cc1	x	n	n	x	n
CCCCCCN(C(=O)CCCCCN1C(=O)NC(C2CC2)C(C(=O)OCc2ccccc2)=C1C)C(C(=O)NCCCC)c1ccc(OCC(=O)OC)c(C(=O)OC)c1 (stereo not drawn)	x	12.6µM	n	n	x
CCOc1cc(C2NC(=O)NC(O)(C(F)(F)F)C2C(=O)c2ccccc2)ccc1OC (stereo not drawn)	n	u	n	n	n
O=C(/C=C/c1ccccc1)Nc1cccc(S(=O)(=O)Nc2ccccc2F)c1	n	0.79µM	n	2µM	u
COC(=O)C1=NOC2(C=C(Br)C(OC)=C(Br)C2=O)C1 (stereo not drawn)	x	n[13.5 µM]	x	x	x
Nc1nc2c(c(=O)[nH]1)C(c1cccc3ccccc13)C1=C(N2)c2ccccc2C1=O (stereo not drawn)	x	3.2µM	n	x	x
COCCOC(=O)c1c(C)n(C)c2ccc(OC(=O)C3CC3)cc12	n	10µM	n	n	n
CC1(C)CC(=O)C(C=Nc2ccc(O)cc2)=C(O)C1	n	u	n	n	n
Cc1ccc(-c2n[nH]c(=O)c3ccccc23)cc1S(=O)(=O)NC(C)(C)C	x	u	n	x	x
C=CS(=O)(=O)c1sc(Cl)c(N2CCOCC2)c1[N+](=O)[O-]	x	0.22µM	n	x	u
CCn1c(=O)c([N+](=O)[O-])c(Cl)c2ccccc21	x	u	n	x	u
O=C(c1ccccc1)c1ccccc1	x	25µM!	n	n	x
CC(=O)OCC(=O)[C@]12OC(C)(C)O[C@@H]1C[C@H]1[C@H]3CC=C4C[C@@H](O)CC[C@]4(C)[C@H]3CC[C@]12C	x	n[13.5 µM]	n[7.66 µM]	n	x
C[N+](C)(C)CCN[N@@+]1(C)CCCc2ccccc21	x	n[13.5 µM]	n[7.66 µM]	u	x
O=C(O)c1ccc(N/N=C/c2ccc3c(c2)OCO3)cc1	x	n	4µM	x	u
COc1ccc(CNC(=O)CCS(=O)(=O)c2cccc3nonc23)cc1	n	18µM	n	n	n
Cc1ccc(-c2cc(C(=O)N3CCCC3)no2)cc1	n	u	n	u	n
Cc1ccc(C(=O)CSc2nnc(-c3ccco3)n2C)cc1	x	n	n	x	u
Cc1ccc(SCc2ccc(C(=O)Nc3ccccc3C(=O)NC(C)C)cc2)cc1	-87	n	x	x	n
